These results are taken from the supplement of paper PMC8183993.

Structures are written as SMILES. “And” between values parts separate entries of the source, which are not always exact repeats. Identical values can stand only once. Counter-ions that a name gives are not always drawn. ± gives the standard deviation of the averaged measurements. The full ranking holds about 3,200 compounds; the median of “nuclei count (viability) relative to DMSO” is about 99, and the lowest 2% start at about 16. Many of the other results were omitted from the sample, so the lowest values are more common in it than they were.

The test deals with U2OS. The experiment in a line: nuclei count (viability) relative to DMSO (% of DMSO); higher = more viable cells. To be noted: 10 µM; 24 h. As to the method: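 Primary image-based screen in U2OS cells: compounds at 10 uM for 24 h, then a 1 h o-propargyl-puromycin (OPP) pulse, click labelling, and high-throughput microscopy. Mean cytoplasmic OPP intensity and nuclei count were normalised to DMSO wells within each plate (DMSO = 100) and averaged over triplicate plates.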
In turn, `Cc1cccc(C)c1NC(=O)C[N+](C)(C)C` returned a nuclei count of 106.

For `CCn1nnc2c(N3CCOCC3)nc(-c3ccc(NC(=O)Nc4ccc(C(=O)N5CCN(C)CC5)cc4)cc3)nc21`, the nuclei count turned out to be 77.7.

Consider `CC(C)c1ccc(Cn2ccc3c4c(N)nc(NC5CC5)nc4ccc32)cc1`, for which the nuclei count was found to be 29.3.

With `Cc1c(NC(=O)N2CCOCC2)ccc2c1c1ccccc1n2C(C)C`, the nuclei count worked out at 94.6.

Molecule `CC(C)C[C@H](NC(=O)CNC(=O)c1cc(Cl)ccc1Cl)B(O)O` came in with a nuclei count of 9.55.

In the case of `CC(C)C[C@H](NC(=O)[C@H](CCC(=O)O)NC(=O)CNC(=O)c1ccc(/C=C/C(=O)O)cc1)C(N)=O`, the nuclei count is 97.5.

`CC(C)C[C@H](NC(=O)CNC(=O)c1cc(Cl)ccc1Cl)B1OC(=O)C(CC(=O)O)(CC(=O)O)O1` registered a nuclei count of 11.6.

For `N=C(N)c1ccc(N2CCN(C3CCN(CC(=O)O)CC3)CC2)cc1`, the nuclei count was found to be 104.

For the molecule `CCCC(=O)[O-].[Na+]` [Sodium butyrate], the nuclei count amounted to 89.2.

With `CC1=C(/C=C/C(C)=C/C=C/C(C)=C/C(=O)O)C(C)(C)CCC1O` (stereo not given) [4-Hydroxyretinoic acid], the nuclei count stood at 101.

Molecule `NC(C(=O)O)c1ccc(C(=O)O)c(C(=O)O)c1` (racemic) returned a nuclei count of 102.

Consider `COc1cccc(-c2cc(NCc3ccc4c(c3)OCO4)nc(N)n2)c1`, for which the nuclei count is 19.1.

Consider `CC(C)[C@H]1c2ccc(F)cc2CC[C@@]1(CCN(C)CCCc1nc2ccccc2[nH]1)OC(=O)C1CC1` [NNC 55-0396 dihydrochloride], for which the nuclei count was determined as 10.5.

With `COCC(=O)O[C@]1(CCN(C)CCCc2nc3ccccc3[nH]2)CCc2cc(F)ccc2[C@@H]1C(C)C` [Mibefradil dihydrochloride], the nuclei count was determined as 81.7.

As for `CC(C)c1ccc(NC(=O)Cn2cnc3c2c(=O)n(C)c(=O)n3C)cc1`, the nuclei count came out at 103.

In turn, `COc1cc2c(NC3CCN(C(C)C)CC3)nc(N3CCC(F)(F)CC3)nc2cc1OCCCN1CCCC1` returned a nuclei count of 50.6.

The molecule `C[C@@H]1CN(CCCn2c3ccccc3c3ccccc32)C[C@H](C)N1` [Rimcazole dihydrochloride] showed a nuclei count of 80.

Take `CCN(CCO)CCCC(C)Nc1ccnc2cc(Cl)ccc12` (stereo not given) [Hydroxychloroquine sulfate]: the nuclei count amounted to 96.1.

`CCN(CCO)CCCC(C)Nc1ccnc2cc(Cl)ccc12` (stereo not given) [Hydroxychloroquine] displayed a nuclei count of 85.7.

The molecule `CCN(CC)CCCC(C)Nc1ccnc2cc(Cl)ccc12` (stereo not given) [Chloroquine diphosphate] yielded a nuclei count of 103.

`CCN(CC)CCCC(C)Nc1ccnc2cc(Cl)ccc12` (stereo not given) [Chloroquine] displayed a nuclei count of 96.6.

As for `CCN(CC)CCCC(C)Nc1c2ccc(Cl)cc2nc2ccc(OC)cc12` (stereo not given) [Quinacrine dihydrochloride dihydrate], the nuclei count came to 12.9.

`CC1=CC(=O)C(C(C)C)=CC1=O` [Thymoquinone] returned a nuclei count of 103.

Regarding `COc1ccc(CCN(C)CCCOc2ccc(S(=O)(=O)c3c(C(C)C)n(C)c4ccccc34)cc2)cc1OC`, the nuclei count stood at 47.5.

Regarding `C1CCC(C(CC2CCCCN2)C2CCCCC2)CC1` (stereo not given) [Perhexiline maleate], the nuclei count was 5.66.

The molecule `COc1cc(-c2cn(C)c(=O)c3cnccc23)c(OC)cc1CN(C)C` returned a nuclei count of 110.

Turning to `Cc1ccc(-n2nc(C(C)(C)C)cc2NC(=O)Nc2ccc(OCCN3CCOCC3)c3ccccc23)cc1` [BIRB 796 (Doramapimod)], the nuclei count was 94.7.

`COc1ccc(NC(=O)c2ccc(-c3ccc(-c4noc(C)n4)cc3C)cc2)cc1OCCN(C)C`: the nuclei count came out at 100.

On to `C[n+]1cc2c3c(ccc2c2ccc4cc5c(cc4c21)OCO5)OCO3` [Sanguinarine chloride], for which the nuclei count came out at 12.

Take `COc1ccc2cc3[n+](cc2c1OC)CCc1cc2c(cc1-3)OCO2` [Berberine HCl]: the nuclei count stood at 98.6.

`Cc1[nH]c2ccccc2c1C(Nc1ccccn1)c1ccc(Cl)cc1` (stereo not given): the nuclei count worked out at 93.9.

With `CC[N+](C)(CC)CC(=O)Nc1c(C)cccc1C` [N-Methyllidocaine iodide], the nuclei count is 98.4.

Molecule `CC1=C(C(=O)OCCN(Cc2ccccc2)c2ccccc2)C(c2cccc([N+](=O)[O-])c2)C(P2(=O)OCC(C)(C)CO2)=C(C)N1` (stereo not given) [Efonidipine hydrochloride monoethanolate] had a nuclei count of 99.9.

`COc1cc(NC(C)CCCN)c2ncccc2c1` (stereo not given) [Primaquine diphosphate] gave a nuclei count of 15.7.

The molecule `CCC(C)N(C)C(=O)c1cc2ccccc2c(-c2ccccc2Cl)n1` (stereo not given) showed a nuclei count of 106.

`COC(=O)c1c(-c2cc(OC)c(OC)c(OC)c2)c2ccnc(OCc3ncccn3)c2c(=O)n1Cc1ccnc(C)c1` [T 0156 hydrochloride] registered a nuclei count of 107.

`COc1cc2c(Nc3ccc(NC(=O)c4ccccc4)cc3)ncnc2cc1OCCCN1CCOCC1`: the nuclei count was 49.8 and 53.3.

On to `COc1cc2nccc(Oc3ccc(NC(=O)C4(C(=O)Nc5ccc(F)cc5)CC4)cc3)c2cc1OC` [XL-184 free base (Cabozantinib)], for which the nuclei count was found to be 51.5.

With `COc1cc2c(Oc3ccc(NC(=O)C4(C(=O)Nc5ccc(F)cc5)CC4)cc3F)ccnc2cc1OCCCN1CCOCC1`, the nuclei count is 12.

The molecule `COc1cc2nccc(Oc3ccc(NC(=O)C4(C(=O)Nc5ccc(F)cc5)CC4)cc3)c2cc1OC` [Cabozantinib malate] yielded a nuclei count of 59.

`O=C1c2c(O)cc(O)cc2OC(c2ccc(O)c(O)c2)C1O` (stereo not given) [Taxifolin (Dihydroquercetin)]: the nuclei count amounted to 90.7.

The molecule `O=C(O)c1ccc(O)c2ncccc12` showed a nuclei count of 99.5.

Turning to `COc1ccc([C@@H]2CNC(=O)C2)cc1OC1CCCC1` [(R)-(-)-Rolipram], the nuclei count is 96.2.

Regarding `CC[N+](CC)(CC)CC(=O)Nc1c(C)cccc1C` [QX 314 bromide], the nuclei count is 97.5.

The molecule `CC[N+](CC)(CC)CC(=O)Nc1c(C)cccc1C` [QX 314 chloride] yielded a nuclei count of 104.

In turn, `CC[N+](CC)(CC)CC(=O)Nc1c(C)cccc1C` [QX-314 bromide] showed a nuclei count of 104.

In turn, `CCCCCCCCCCCCCCCC[N+](C)(C)CCN(Cc1ccc(OC)cc1)c1ncccn1` [Thonzonium bromide] returned a nuclei count of 12.1.

`COc1ccc(CN(CCN(C)C)c2ccccn2)cc1` [Pyrilamine maleate] showed a nuclei count of 102.

Molecule `COc1ccc(CN(CCN(C)C)c2ccccn2)cc1` [Mepyramine maleate] came in with a nuclei count of 104.

In turn, `CN(C)CCN(Cc1ccc(Cl)cc1)c1ccccn1` [Chloropyramine hydrochloride] displayed a nuclei count of 105.

As for `CC(=O)O[C@@H]1C[C@H]2C(C)(C)C(=O)C=C[C@]2(C)[C@H]2CC[C@@]3(C)[C@H](c4ccoc4)OC(=O)[C@H]4O[C@]43[C@@]21C` [Gedunin], the nuclei count was found to be 85.6.

Consider `COC1CCC(C(=O)c2ccc3nc4c(cc3c2)CCCO4)CC1` (stereo not given), for which the nuclei count is 96.5.

On to `CCn1cc(-c2cccc(C(F)(F)F)c2)c2sc(C(=N)NC3CCS(=O)(=O)CC3)cc2c1=O`, for which the nuclei count came to 91.5.

For `Cc1ccc(C(=O)N(CCCN)[C@@H](c2nc3cc(Cl)ccc3c(=O)n2Cc2ccccc2)C(C)C)cc1`, the nuclei count worked out at 9.23.

`Cc1ccc(C(=O)N(CCCN)[C@@H](c2oc3cc(Cl)ccc3c(=O)c2Cc2ccccc2)C(C)C)cc1` returned a nuclei count of 20.5.

In turn, `Fc1ccc(-c2nc3n(c2-c2ccncc2)CCS3)cc1` showed a nuclei count of 103.

As for `C[C@H]1C[C@H]2[C@@H]3CCC4=CC(=O)C=C[C@]4(C)[C@H]3C(=O)C[C@]2(C)[C@@]1(O)C(=O)CO` [Betapar (Meprednisone)], the nuclei count is 107.

Take `C[C@H](CC[C@@H]1OC1(C)C)[C@H]1CC[C@H]2[C@@H]3CC=C4C[C@@H](O)CC[C@]4(C)[C@H]3CC[C@]12C` [24(S),25-Epoxycholesterol]: the nuclei count amounted to 107.

As to `Cc1c(NC(=O)OC[C@@H]2COCCN2)cn2ncnc(Nc3ccc4c(cnn4Cc4cccc(F)c4)c3)c12`, the nuclei count came out at 100.

Turning to `CC1(C)C(=O)NC2=C1C(=O)C(=O)c1ccccc12`, the nuclei count was 40.5 and 19.2.

On to `COc1ccc(NS(=O)(=O)c2sc3ccc(Cl)cc3c2C)cc1N1CCNCC1`, for which the nuclei count worked out at 98.3.

`O=C(Nc1ccccc1)C12CC1C(=NO)c1ccccc1O2` (stereo not given): the nuclei count worked out at 99.8.

The molecule `O=C1C(Cl)=C(NCCN2CCOCC2)C(=O)c2ncccc21` displayed a nuclei count of 5.89.

As to `O=C(NCCN1CCOCC1)c1ccc(Cl)cc1` [Moclobemide], the nuclei count is 90.8.

`Cc1cc(-c2ccccc2)nnc1NCCN1CCOCC1` [Minaprine dihydrochloride]: the nuclei count came to 102.

`CCN(CC)c1ccc(/C=N/NC(=O)c2ccc(O)cc2)cc1` yielded a nuclei count of 89.4.

`C[N+](C)(C)CC[N+]1(C)Cc2c(Cl)c(Cl)c(Cl)c(Cl)c2C1` [Chlorisondamine diiodide]: the nuclei count is 90.8.

For the molecule `O=C(O)[C@H]1O[C@@H](Oc2cc3oc(-c4ccccc4)cc(=O)c3c(O)c2O)[C@H](O)[C@@H](O)[C@@H]1O` [Baicalin], the nuclei count is 101.

Consider `c1cc2c3c(c1)c1c(n3CCNC2)CCCC1` [WAY 629 hydrochloride], for which the nuclei count was found to be 94.2.

For `Cc1cc(O)c2c(c1)C(=O)c1cccc(O)c1C2=O` [Chrysophanic acid (Chrysophanol)], the nuclei count turned out to be 92.5 ± 11.

Turning to `CCN(CC)Cc1ccc2cc(COC(=O)Nc3ccc(C(=O)NO)cc3)ccc2c1` [ITF2357 (Givinostat)], the nuclei count turned out to be 14.7.

Regarding `COc1ccc(Cn2ccc3ccc(C(=O)NO)cc32)cc1`, the nuclei count is 101.

The molecule `CC(C)[C@H](C(=O)Nc1ccc(C(=O)NO)cc1)c1ccccc1` registered a nuclei count of 29.3.

`Nc1ncnc2c1ncn2[C@@H]1O[C@H](COP(=O)(O)OP(=O)(O)OP(=O)(O)O)[C@@H](O)[C@H]1O` [ATP (Adenosine-Triphosphate)] registered a nuclei count of 106.

`CCN(CC)CCNC(=O)c1c(C)[nH]c(/C=C2\C(=O)Nc3ccc(Cl)cc32)c1C` registered a nuclei count of 79.9.

The molecule `CCCS(=O)(=O)c1nc(NC2CC2)cc(-c2ccc3c(ccn3C3CC(C)(C)NC(C)(C)C3)c2)n1` returned a nuclei count of 8.4.

In turn, `O=C(NC[C@H](O)CN1CCc2ccccc2C1)c1ccnc(NC2CCC2)c1` showed a nuclei count of 102.

`Cc1ccc(/C=C2\CNC/C(=C\c3ccc(C)cc3)C2=O)cc1` showed a nuclei count of 7.58.

With `CC1(C)[C@@H](O[C@H]2O[C@H](C(=O)O)[C@@H](O)[C@H](O)[C@H]2O[C@@H]2O[C@H](C(=O)O)[C@@H](O)[C@H](O)[C@H]2O)CC[C@]2(C)[C@H]3C(=O)C=C4[C@@H]5C[C@@](C)(C(=O)O)CC[C@]5(C)CC[C@@]4(C)[C@]3(C)CC[C@@H]12` [Ammonium Glycyrrhizinate (AMGZ)], the nuclei count came to 101.

In the case of `CC1(C)[C@@H](O[C@H]2O[C@H](C(=O)O)[C@@H](O)[C@H](O)[C@H]2O[C@@H]2O[C@H](C(=O)O)[C@@H](O)[C@H](O)[C@H]2O)CC[C@]2(C)[C@H]3C(=O)C=C4[C@@H]5C[C@@](C)(C(=O)O)CC[C@]5(C)CC[C@@]4(C)[C@]3(C)CC[C@@H]12` [Glycyrrhizic acid], the nuclei count amounted to 101.
